About 13,000 (27%) of roughly 48,000 compounds showed an effect of 50% or more. Some of the results follow.
Tested on: Wolbachia pipientis
Assay: Anti-Wolbachia Cell-Based Screen
Format: functional
Design: scale not given: in the data most compounds retested in dose-response had high values
Settings: 5 µM

SMILES | Percent Effect [%]
CCCn1cc(C(=O)NCCC(=O)NC2CCCCC2)c(C)n1 | -18.08
c1nc2n(c1CN1CCOCC1)CCN(C1CCOC1)CC2 (stereo not given) | -7.987
CS(=O)(=O)N1CCCN(CCCSCc2ccccc2)CC1 | 0.2965
COCCC(=O)NC(C)(C(N)=O)c1cccc(Cl)c1 (stereo not given) | 111.9
Cn1nc(CNC(=O)C2COc3ccccc3O2)cc1C1CC1 (stereo not given) | -7.331
CN(C)C(=O)[C@H]1C[C@@H]2CN(C(=O)NCC3CCCCC3)C[C@H]1O2 | -9.234
CCc1ccc(S(=O)(=O)Nc2cc(C(=O)O)c(F)cc2F)s1 | -4.689
COCc1nc(CNc2cccc(-c3nc(C)c(C)o3)c2)cs1 | -0.1423
Cc1nc(CN2CCC(CNC(=O)C3(C#N)CCCC3)CC2)oc1C | -2.689
COC1CCN(C(=O)CC(C)(C)C)CC(=O)N(C)c2ccccc21 (stereo not given) | 108.9
Cc1ccc(-c2nc(CN3CCOC(Cn4cccn4)C3)co2)cc1 (stereo not given) | 108.6
COc1ccccc1CC(C)N(C)S(C)(=O)=O (stereo not given) | 9.665
COc1ccc(CN(C)C(=O)CCC(=O)c2cccs2)c(OC)c1OC | -8.068
COCCN1CCO[C@@H]2CN(Cc3ccc(C)o3)C[C@@H]2C1.O=C(O)C(F)(F)F.O=C(O)C(F)(F)F | 4.147
CC(=O)NCCCNCc1c(C)nn(CC(C)C)c1N(C)C | -6.238
CN(C(=O)C1CCCC1)C(c1cccc(F)c1)c1ccccn1 (stereo not given) | 96.46
CC(C)COC(C)C(=O)NCc1ccc(F)cc1 (stereo not given) | 52.08
O=C(C1CC(F)(F)C1)N1C[C@@H]2CN(Cc3ccoc3)CCO[C@@H]2C1 | 97.76
COc1cccn(Cc2nnc(-c3cccnc3)o2)c1=O | -29.57
Cc1ccc(NC(=O)[C@@H]2C[C@H](C(=O)O)CN(Cc3sccc3C)C2)cn1 | 101.2
CC(C)CN(CC(C)C)Cn1ncc2cn(-c3ccccc3)nc2c1=O | 8.982
Cc1ccc(C(=O)NS(C)(=O)=O)cc1I | -7.571

SMILES | Percent Effect [%]
O=C(c1cc(C2CC2)on1)N1CCC(Oc2ncccc2Cl)CC1 | 9.581
CCc1ccc(CN2CCC3(CC2)NC(=O)CC3c2ccncc2)o1.O=C(O)C(F)(F)F.O=C(O)C(F)(F)F (stereo not given) | -16.11
CN(C)c1ncc(NS(=O)(=O)c2ccc(OC(F)(F)F)cc2)cn1 | 123.3
Cc1nn(C)c(C)c1OCC(=O)NCC(O)Cc1ccccc1 (stereo not given) | -7.018
CC[C@@H]1N(Cc2ccc(F)cc2)CCC[C@]12CCC(=O)N2CCOC.O=C(O)C(F)(F)F | 105
Fc1ccc(Oc2ccc(CNCC3CNc4ccnn4C3)cn2)cc1 (stereo not given) | 99.62
CCOc1ccc(C#N)cc1NCC(=O)NC(=O)NC | 104.9
COCCC(=O)N1CCCC1c1nc(O)cc(-c2ccccn2)n1 (stereo not given) | 100.3
CS(=O)(=O)N1CC2(CCCN(CC3CC3)C2)Cc2ccccc21 (stereo not given) | 118.5
Cc1cnn(C2CN(Cc3nnc(-c4ccccc4Cl)o3)C2)c1 | 0.6902
CC(C)N1CCN(C(=O)Nc2cnn(CC(N)=O)c2)CC1 | 2.959
CSCc1nc(C(C)(C)NC(=O)OC(C)(C)C)no1 | 6.132
O=c1[nH]c(-c2ccncc2)ncc1-c1ccnc(NC2CCCCC2)n1 | 85.21
O=C(CN1CCC(c2ccnn2CCO)CC1)NCC1CC1 | -5.639
CCc1cc(N(C)Cc2[nH]nc3c2CCC3)nc(N2CCOCC2)n1 | 17.45
Cc1oncc1NS(=O)(=O)c1c[nH]c2ncccc12 | -22.29
OCCC1CN(c2nc(-c3ccncc3)nc3c2CCNCC3)CCO1 (stereo not given) | -20.05
CN1[C@@H](C(=O)NCC2CC2)C[C@H]2CN(Cc3cccc(C#N)c3)C[C@H]21.O=C(O)C(F)(F)F.O=C(O)C(F)(F)F | 99.16
COc1cc(OC)c(-c2nc3c([nH]2)c(C2CC2)nn3C)cc1OC | 11.95
CC(=O)NCc1nnc2n1CCN(Cc1cccs1)C2.O=C(O)C(F)(F)F | -7.249
FC(F)(F)c1cccnc1N1CCC(OC2CCOCC2)CC1 | 1.629
CCc1nc(C)c(C(=O)N2CCNCC2C(=O)NCc2ccncc2)o1 (stereo not given) | -5.393

SMILES | Percent Effect [%]
CCCN(CC(F)F)C(=O)CCc1c(C)nc2cc(O)nn2c1C | 131.4
Cc1cc(C(F)(F)F)nc(C2(C)CCCN2CC(N)=O)n1 (stereo not given) | 81.01
Nc1nccc(NCc2cc3n(n2)CCCN(C(=O)C2CCC2)C3)n1 | -4.748
Cc1ccc(NC2CCN(C(=O)COc3cccnc3)CC2)nn1 | 0.9961
Cc1cc(N(C)CC2COc3ccccc3O2)nc(N)n1 (stereo not given) | -8.93
CN(CCc1ccccn1)C(=O)c1cn2c(n1)CNCC2 | -0.4774
CN1C(=O)[C@H]2CC[C@@H]1CN(C(=O)Nc1cccc3ccccc13)C2 | 3.863
CC(C)C(C)(CNC(=O)OC(C)(C)C)NC(=O)c1cnccn1 (stereo not given) | 1.478
CCN1CCCC1CN(CCN(C)C)S(=O)(=O)c1ccc(C#N)cc1 (stereo not given) | 2.143
O=C(CCc1cccs1)NCC1CCCN1c1cccnn1 (stereo not given) | -0.2437
CCN(C)Cc1nc(-c2ccccc2NS(C)(=O)=O)oc1C | 17.24
FC(F)(F)c1cc(N2CCc3ncnc(NC4CC4)c3CC2)ncn1 | -22.18
N#Cc1ccc(CCC(=O)N2CCCC(n3cncn3)C2)cc1 (stereo not given) | 122.1
CNC(=O)CCCNc1cc(C)nc2cc(C)nn12 | 1.816
COc1ccc(F)cc1CN1CCCC(c2cc(C(N)=O)[nH]n2)C1 (stereo not given) | -1.722
O=C(CCC1CCCC1)N1CCC(c2ncc3c(n2)CCNC3)CC1 | -4.401
N#Cc1cccc(C(=O)Nc2ccc([C@@H](O)[C@H]3COCC(=O)N3)cc2)c1 | -8.801
COc1ccc(N2CCC(N(C)C(C)C(=O)N(C)C)CC2)cc1 (stereo not given) | 7.179
CCN(CCn1cccn1)Cc1nc(-c2ccc(F)cc2)oc1C | 16.6
C[C@]1(O)CN(CC(=O)N2CCCC2)CC[C@@H]1Oc1cccc(F)c1 | 121.7
CCCN1CCCN(c2ncccc2C(=O)N2CCCCC2)CC1 | 6.513
Cc1noc(C)c1CN1CCN(Cc2cccnc2)c2ncccc2C1.O=C(O)C(F)(F)F.O=C(O)C(F)(F)F.O=C(O)C(F)(F)F | -12.75

SMILES | Percent Effect [%]
CC(NC(=O)N(C)Cc1ccc2c(c1)OCCO2)c1nncn1C (stereo not given) | -31.29
Cc1ccc2[nH]c(=O)cc(C(=O)NCCCn3nccc3C3CC3)c2c1 | -8.543
Clc1ccc2nncc(N3CCCCC3)c2c1 | -7.543
Cc1csc(N2CCN(C(=O)CCn3cncn3)CC2)n1 | 2.857
COCCNC(=O)NC1(c2nc(-c3ccncc3)no2)CCCCC1 | -5.967
CN(C)C(=O)COC[C@]12COC[C@H]1CN(Cc1ccoc1)C2 | -6.231
O=C1CCCCN1CCc1nc(-c2cccnn2)no1 | 94.65
CC(C)(C)c1nnc(CN2CCCC(c3cc(C(N)=O)[nH]n3)C2)o1 (stereo not given) | 1.877
Cc1cc(C)c(C(=O)NC(CN2CCCC2)c2ccccc2)c(=O)[nH]1 (stereo not given) | 1.71
CN(CC(=O)NCC(F)(F)F)C(=O)c1ccc(C(=O)OC(C)(C)C)cc1 | 91.82
Cc1cc(C)cc(CN2CCN(Cc3cc(C#N)n(C)c3)CC2=O)c1 | -7.638
Cc1cc(N2CCOC(CN)C2)nc(-c2ccccc2)n1 (stereo not given) | 6.388
CN(Cc1ccccc1)CC1(O)CCCN(CCC2CCCCC2)C1=O (stereo not given) | -12.81
CCn1ncc(CNC(=O)c2cn(CCC3CCCCN3)nn2)c1C (stereo not given) | 3.216
Cn1cc(C(=O)N2CCCC2CCc2ccccc2)cn1 (stereo not given) | 11.22
CN(Cc1cccnc1)[C@@H]1CN(C(=O)c2ccno2)[C@@H]2CCCO[C@H]12.O=C(O)C(F)(F)F.O=C(O)C(F)(F)F | 103.3
CC(C)N(C)CC(=O)NCC(Cc1ccc(F)cc1)C(N)=O (stereo not given) | 103.5
O=C(NCCN1CCOCC1)N1CCN(c2ccccc2)CC1 | -9.765
O=C(Cn1c(=O)n(Cc2ccco2)c2ncccc21)NC1CCCC1 | 120
Cc1nc2c(c(N3CC=CC3)n1)CCN(Cc1ccoc1)CC2 | 2.971
COc1ccc(OC)c(C(=O)N2C[C@H]3CC[C@@H]2CN(C)C3)c1 | 19.05
Cc1csc(N2CCN(CC(=O)Nc3cccnc3)CC2C)n1 (stereo not given) | 114.5

SMILES | Percent Effect [%]
CC/N=c1\nc(NCC)nc2n1C(O)(Nc1ccc(C)cc1C)CS2 (stereo not given) | 134.3
Cc1cc(C)n(CCNC(=O)c2ncc[nH]2)c(=O)n1 | -0.5408
O=C(c1cn(-c2ccc(C(F)(F)F)cn2)nn1)N1CCCCCC1 | -5.295
Cc1sc(-n2cnnn2)c(C(=O)NC(C)C)c1C | 78.35
CC1CN(Cc2ccccn2)CCN1c1ccc2nncn2n1 (stereo not given) | 99.39
c1csc(-c2nc(CNC3CCc4ncnn4C3)co2)c1 (stereo not given) | -0.5039
N#CCCN(C(=O)CN1CCCC1C1CCCCC1)c1ccccc1 (stereo not given) | -8.996
CC(C)c1nc(CN(C)C2CCN(Cc3nnc(C4CC4)o3)C2)no1 (stereo not given) | 123.9
Cc1ccsc1-c1nc(CN(C)Cc2cc[nH]n2)c(C)o1 | 11.99
NC(=O)[C@@H]1Cc2ccccc2CN1CCC(=O)N1CCOCC1 | 8.62
COc1cccc2c1N(CC(=O)Nc1ccc(Cl)cn1)CCC2 | 8.099
CC(Cc1ccco1)NC(=O)C1=NN(c2ccccc2)C(=O)CC1 (stereo not given) | -5.577
O=S(=O)(Cc1ccccc1CN1CCOCC(O)C1)c1ccccc1 (stereo not given) | -4.778
Cc1nn(CC(=O)N2CCC3(CN(C)C(=O)O3)C2)c(=O)c2ccccc12 (stereo not given) | 94.98
COc1ccc(CC(C)(O)CNC(=O)Cc2cccs2)cc1 (stereo not given) | 5.181
COC(=O)CCC(=O)N(C/C=C/c1ccccc1)CCO | -11.86
CN(Cc1nc(C2CC2)no1)C1CCS(=O)(=O)C1 (stereo not given) | -44.33
Cc1ccc(C(=O)Nc2cn[nH]c2)cn1 | 2.995
Cc1ccsc1-c1nccn1CCN1CCCOC1=O | 94.33
CCCN1CCC(N(C)C(=O)c2cc(C)nc3cc(F)ccc23)CC1 | 11.04
O=C(c1noc2c1CCCC2)N1CCCC(c2nccs2)C1 (stereo not given) | 6.202
Cn1ccnc1CN1CCN2C[C@H](Oc3cccc(F)c3)C[C@H]2C1.O=C(O)C(F)(F)F.O=C(O)C(F)(F)F | 5.075

— ChEMBL document CHEMBL3988442, “University of Dundee, Small-Polar-MMV Screening Library” (2021)
